This note sets out measurements from PubChem BioAssay (NCI).

Holding throughout (experiment): NCI-60 one-dose screen, 48 h (100 = growth as untreated, 0 = no growth, -100 = all killed)
Holding throughout (conditions): 10 µM unless noted

Experiment [1] relates to SK-MEL-2 melanoma.
Experiment [2] concerns EKVX NSCLC.
Experiment [3] has as its system SN12C renal.
For experiment [4], the system named is UO-31 renal.
Experiment [5] concerns TK-10 renal.
In experiment [6] the test system is ACHN renal.
Experiment [7] has as its system CAKI-1 renal.
The test system of experiment [8] is CCRF-CEM leukemia.
In experiment [9] the test system is MOLT-4 leukemia.
Experiment [10] relates to SR leukemia.
The subject of experiment [11] is RPMI-8226 leukemia.
The subject of experiment [12] is OVCAR-8 ovarian.
Experiment [13] concerns OVCAR-5 ovarian.
Experiment [14] relates to OVCAR-4 ovarian.
Experiment [15] relates to SK-OV-3 ovarian.
Experiment [16] concerns IGROV1 ovarian.
Experiment [17] deals with OVCAR-3 ovarian.
In experiment [18] the test system is HS 578T breast.
Experiment [19] deals with NCI/ADR-RES ovarian.
Experiment [20] has as its system A498 renal.

Compounds without any hit were thinned out: in the full panel of roughly 83,000, 20% have a hit.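 Compound tested at a single concentration for 48 hours in 96-well plates; a percent growth value below 10 was scored as active.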 Values without a mark were called inactive. Calls of active or inactive are those of the source.

For the compound `Cc1cn(C2CCCCC2)c(=O)[nH]c1=O`, the growth in experiment [1] is 127%; in experiment [2], 121%; in [3], 108%; in [4], 99.8%; in experiment [5] it was 99.8%; in experiment [6], 103%. Moreover, the growth in experiment [7] was 119%; in experiment [8] it was 117%; in [9] it was 96.6%; in experiment [10], 111%; in experiment [11], 114%; in experiment [12], 106%. Also, the growth in experiment [13] was 94.9%; in [14] it was 90.8%; in experiment [15], 112%; in experiment [16], 126%; in [17] it was 110%; in experiment [18], 121%. In addition, the growth in experiment [19] was 109%.

Turning to `COc1ccc2c(c1)/C(=C\c1sc(=S)[nH]c1O)C(C(=O)O)=N2`, the growth in experiment [1] was 99.4%; in experiment [2] it was 93.6%; in [3] it was 100%; in [4], 82.6%; in experiment [5], 108%; in experiment [6] it was 99.8%. The growth is 86.2% in [7]; 95.7% in experiment [8]; 103% in [9]; 110% in experiment [10]; 101% in experiment [11]; 101% in experiment [13]. In addition, the growth was 101% in experiment [14]; 107% in experiment [16]; 98.8% in experiment [17]; 94% in [18]; 102% in experiment [19].

For the compound `Cn1cc(-c2ccc3nc(-c4ccc(CC(=O)Nc5cc(C(C)(C)C)no5)cc4)cnc3c2)cn1`, the growth was 22.2% [30 µM] in [1]; 26.1% [30 µM] in experiment [2]; 3.38% [30 µM] (active) in experiment [3]; 7.7% [30 µM] (active) in experiment [4]; 63.5% [30 µM] in experiment [5]; 5.16% [30 µM] (active) in experiment [6]. Further, the growth in [7] is 6.29% [30 µM] (active); in experiment [20] it was -4.96% [30 µM] (active); in [9], 22.1% [30 µM]; in [12], 31.5% [30 µM]; in experiment [13], 44.8% [30 µM]; in experiment [14], 28.7% [30 µM]. Also, the growth in experiment [15] is 11.2% [30 µM]; in [16] it was -2.97% [30 µM] (active); in experiment [17] it was 29.6% [30 µM]; in [18], 21.9% [30 µM]; in experiment [19] it was 19.8% [30 µM].

Turning to `O=c1cc(-c2ccc(OCc3ccccc3)cc2)oc2c(I)c(OCc3ccccc3)cc(OCc3ccccc3)c12`, the growth in experiment [1] is 113%; in experiment [2] it was 109%; in experiment [3] it was 101%; in [4] it was 80%; in experiment [5], 96.5%; in experiment [6], 98.5%. In addition, the growth in [7] was 84.2%; in experiment [8], 97.8%; in experiment [9], 113%; in [10] it was 94.3%; in experiment [11], 108%; in experiment [12] it was 99.6%. Moreover, the growth in experiment [13] is 103%; in experiment [14] it was 100%; in experiment [16] it was 100%; in experiment [17] it was 104%; in [18] it was 88.3%; in experiment [19] it was 101%.

Regarding `C=C1C(=O)O[C@H]2[C@H]1CC/C(COC(=O)NCc1ccc(Cn3c(=O)sn(CCCCl)c3=O)cc1)=C\CC[C@@]1(C)O[C@@H]21`, the growth in experiment [1] is 49%; in experiment [2] it was 57.1%; in [3], 18.5%; in [4], 11%; in [5], -65.2% (active); in experiment [6], -57.7% (active). The growth was 27.7% in experiment [7]; 104% in experiment [20]; -31.7% (active) in experiment [9]; -30.1% (active) in experiment [11]; 43.7% in experiment [12]; 69.8% in experiment [13]. The growth was 15.2% in [14]; 91.9% in [15]; -36.3% (active) in [16]; -87.9% (active) in experiment [17]; 88.2% in experiment [18]; 104% in [19].

`O=C(/C=C/C12c3ccccc3C(c3ccccc31)C1C(=O)N(c3ccccc3)C(=O)C12)c1ccc(Cl)cc1` (stereo not given): the growth is 22.3% in experiment [1]; 22.9% in experiment [2]; 19.9% in [3]; -37.1% (active) in experiment [4]; 42.8% in [5]; -36.2% (active) in experiment [6]. For the same compound, the growth was 54.2% in experiment [7]; 13% in [8]; 11.9% in experiment [9]; 16.9% in [10]; 4.68% (active) in experiment [11]; 30.7% in experiment [12]. Besides, the growth was 8.5% (active) in experiment [13]; 17.6% in [14]; 10.4% in experiment [16]; -53.9% (active) in experiment [17]; 14.1% in experiment [18]; 18.1% in experiment [19].

For the compound `COc1ccc(-c2cc(-c3ccc(Nc4nc(Nc5ccccc5)nc(Nc5ccc(Cl)cc5)n4)cc3)nc(N)c2C#N)cc1`, the growth in experiment [1] is -33% (active); in experiment [2], 18.7%; in [3] it was 25.7%; in [4] it was -71.5% (active); in experiment [5], -86.6% (active); in experiment [6], -82.2% (active). Also, the growth in experiment [7] is -20.4% (active); in experiment [8], 3.41% (active); in experiment [9], 2.08% (active); in [11], -29.6% (active); in [13], -38.7% (active); in experiment [14], 4.19% (active). Also, the growth is 86.8% in experiment [15], -18.4% (active) in experiment [16], -96.1% (active) in [17] and 2.12% (active) in experiment [19].

With `CCn1c(Sc2nnc(NC(=O)CSC(=S)N3CCCCC3)s2)nc2c1c(=O)n(C)c(=O)n2C`, the growth in [1] is 81.2%; in experiment [2] it was 88.5%; in [3] it was 96.6%; in experiment [4] it was 79.8%; in experiment [5], 95.8%; in [6], 77.5%. For the same compound, the growth is 47.7% in experiment [7]; 84.7% in [8]; 97.6% in experiment [9]; 44.8% in experiment [10]; 92.8% in experiment [12]; 93.6% in experiment [13]. Besides, the growth was 84% in experiment [14], 78.5% in [16], 56.5% in experiment [17] and 42.2% in experiment [19].

Take `N=C(N)c1ccc(-c2ccc(/C=C/c3ccccc3)s2)cc1`: the growth in experiment [1] is 102%; in experiment [2], 71.2%; in [3], -31.8% (active); in [4] it was 63.1%; in experiment [5], 98.5%; in [6], -5.84% (active). In addition, the growth in experiment [7] was 32.5%; in [8] it was 1.58% (active); in experiment [9], -21% (active); in [10] it was 1.05% (active); in [12], 8.3% (active); in experiment [13], 13.1%. Also, the growth is -24.8% (active) in experiment [14]; -62.6% (active) in experiment [16]; -25.5% (active) in experiment [17]; 57.4% in experiment [18]; -12.5% (active) in experiment [19].

On to `NS(=O)(=O)Oc1ccc(NC(=O)C23CC4CC(CC(C4)C2)C3)cc1Cl`, for which the growth in experiment [1] is 99.9%; in experiment [2], 93%; in [3], 90.6%; in experiment [4], 63.4%; in experiment [5], 100%; in experiment [6], 96.1%. Moreover, the growth in experiment [7] is 89%; in [8], 73.6%; in experiment [9], 82.3%; in [10] it was 99%; in experiment [12], 98.4%; in experiment [13], 101%. Besides, the growth in [14] was 83.9%; in experiment [16] it was 95.9%; in experiment [17] it was 103%; in experiment [18], 95.5%; in experiment [19], 93.6%.

Regarding `COc1cc2ccccc2cc1C(=O)NC(=S)Nc1ccc(-c2nc3ccccc3[nH]2)cc1`, the growth was 105% in experiment [1]; 89.9% in [2]; 83.4% in [3]; 89.8% in experiment [4]; 83.4% in [5]; 99.2% in experiment [6]. The growth was 90.7% in experiment [7]; 79.2% in [8]; 91.1% in experiment [9]; 71.5% in experiment [11]; 93.1% in experiment [12]; 103% in experiment [13]. The growth in experiment [14] is -35.9% (active); in experiment [16], 83.2%; in experiment [17] it was 55%; in experiment [18], 30.7%; in [19], 59.4%.
